Measurements reported in PubChem BioAssay AID504832 (National Center for Advancing Translational Sciences (NCATS), 2011).
The whole screen tested about 310,000 compounds, of which about 18,000 (5.8%) were called active. Inconclusive results (about 22%) are left out. The entries come from a sample that favours actives as a whole. Unmarked numbers belong to inactive results. Calls come from the whole dose curve; as a rule, active = well fitted inhibition curve with a large enough effect; inconclusive = small, poorly fitted or top-dose-only effect, or another doubt; inactive = no such curve, though single readings can be large or run the other way.

Test: Primary qHTS for delayed death inhibitors of the malarial parasite plastid, 48 hour incubation
Conditions: P. falciparum luciferase growth in erythrocytes; series mostly up to 28.7 µM; activity change, negative = inhibition: at the top concentration
Method in brief: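 Growth was read as firefly luciferase luminescence after a 48 h, 37 C, 5% CO2 exposure of compounds to reporter-bearing P. falciparum cultures (0.1% parasitemia, 2% hematocrit final) in Albumax-supplemented RPMI 1640.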
% is set by controls: 0 for no effect and ±100 for the full control effect; potency is the fitted concentration of half-maximal effect.

Compared with `O=C(O)c1ccc(S(=O)(=O)N2CCOCC2)o1`, `Cc1ccc(NC(=O)NC2CCCCC2)cc1S(=O)(=O)N1CCOCC1` is lower in “activity change, negative = inhibition” value: 23.6% for the first, -7.23% for the second.

Going from `CN(C(=O)COC(=O)Cn1cnc2c1c(=O)n(C)c(=O)n2C)C1(C#N)CCCCC1` to `CC(C)n1c(SCC(=O)Nc2ccccc2N2CCCCC2)nc2c1c(=O)n(C)c(=O)n2C`, the “activity change, negative = inhibition” value falls from 22.8% to -8.49%.

First: CCCC(=O)N1CCC(CCC(=O)NC2CC2)CC1
Second: CCC(=O)c1ccc(OCC(=O)OCC(=O)NC2CCCCCC2)cc1
The “activity change, negative = inhibition” value of the first is higher: 40.2% for the first, -18.2% for the second.

First: CCOC(=O)c1ccc2[nH]c3c(c2c1)CCCC3NC=O (stereo not given)
Second: COC(=O)c1ccc(C)c(NC(=O)C2CC(=O)N(C3CCCC(C)C3C)C2)c1 (stereo not given)
The “activity change, negative = inhibition” value of the first is higher: 3.34% for the first, -11.9% for the second.

Compared with `CC(C)[C@@H](NC(=O)OC(C)(C)C)C(=O)NCC1CCC(C(=O)N[C@@H](Cc2ccccc2)C(=O)O)CC1` (stereo not given in full), `O=C(NC(Cc1ccc(O)cc1)C(=O)O)/C(=C/c1ccccc1)NC(=O)c1ccccc1` (stereo not given) is higher in “activity change, negative = inhibition” value: -7.46% for the first, 78.7% for the second.

Going from `Cc1ccc(S(=O)(=O)N(C)C)cc1NC(=O)COC(=O)/C=C/c1cccs1` to `CN(C)S(=O)(=O)c1cccc(NC(=O)Cc2ccsc2)c1`, the “activity change, negative = inhibition” value falls from 7.2% to -7.53%.

Compared with `Cc1csc(NC(=O)CSc2nc(=O)cc(N)n2-c2ccc(F)cc2)n1`, `O=C(COC(=O)c1ccc(F)cc1)Nc1nc2ccc([N+](=O)[O-])cc2s1` is lower in “activity change, negative = inhibition” value: -0.578% for the first, -18.4% for the second.

Going from `NC(=O)C1CCN(C(=O)c2cn(-c3ccccc3)nc2-c2cccnc2)CC1` to `O=C(c1cn(-c2ccccc2)nc1-c1cccnc1)N1CCCCC1`, the “activity change, negative = inhibition” value falls from 20.7% to -29.5%.

First: Cc1ccc(S(=O)(=O)CCC(=O)OCC(=O)NCCc2ccc(S(N)(=O)=O)cc2)cc1
Second: CC(OC(=O)CCCc1c[nH]c2ccccc12)C(=O)Nc1ccc(S(N)(=O)=O)cc1 (stereo not given)
The “activity change, negative = inhibition” value of the first is lower: -10.4% for the first, 19% for the second.

Going from `CC1CCCC(C)N1C(=O)CSc1nnnn1C1CCCC1` (stereo not given) to `COc1cccc(NC(=O)C/C(C)=N/NC(=O)C2CCCCC2)c1`, the “activity change, negative = inhibition” value falls from 27.6% to 7.61%.

First: COc1ccc(OC)c(/C(C)=N\NC(=O)c2cc3cc(Cl)ccc3n2C)c1
Second: COC(=O)c1cc(NS(=O)(=O)c2ccc3c(c2)c(=O)n(C)c(=O)n3C)cc(C(=O)OC)c1
The “activity change, negative = inhibition” value of the first is lower: -1.37% for the first, 20.2% for the second.

Going from `O=C(CCCN1C(=O)/C(=C\c2ccco2)SC1=S)Nc1cccc2ccccc12` to `O=C(Nc1ccccc1N1CCCC1)c1ccc2ccccc2c1`, the “activity change, negative = inhibition” value rises from 5.18% to 10%.

Compared with `Cc1cccn2c(=O)c(/C=C3\SC(=S)N(CC(C)C)C3=O)c(NCCCOC(C)C)nc12`, `COCCN(C(=O)CSCc1ccc(C)cc1)c1c(N)n(CC(C)C)c(=O)[nH]c1=O` is lower in “activity change, negative = inhibition” value: 4.14% for the first, -24.5% for the second.

First: CC(=O)c1ccc(NC(=O)CCNS(=O)(=O)c2cc(Br)cnc2N)cc1
Second: COc1ccc(NS(=O)(=O)c2ccc(F)cc2F)cn1
The “activity change, negative = inhibition” value of the first is lower: 5.08% for the first, 38.3% for the second.

First: COc1cc(C(=O)NNC(=O)CN2C(=O)NC3(CCCC3)C2=O)cc(OC)c1OC
Second: COc1cc2[nH]c(=O)n(CCC(=O)NC3CCN(Cc4ccccc4)CC3)c(=O)c2cc1OC
The “activity change, negative = inhibition” value of the first is lower: -15% for the first, 21.7% for the second.

Compared with `O=C(N/N=C/c1c[nH]c2ccccc12)c1ccccc1O`, `O=C1c2ccccc2C(=O)C1c1ccccc1F` is higher in “activity change, negative = inhibition” value: -19.7% for the first, 8.55% for the second.

Going from `Cc1cc(NC(=O)CSCc2ccccc2C)no1` to `Cc1cc(NC(=O)COc2ccc([N+](=O)[O-])cc2)no1`, the “activity change, negative = inhibition” value falls from 14.7% to -10.4%.

First: CCN(CC)c1ccc(/C=N/NC(=O)CNC(=O)c2cccnc2)cc1
Second: CC(=O)c1cccc(OCc2cc(C(=O)NC(C)Cc3cccnc3)no2)c1 (stereo not given)
The “activity change, negative = inhibition” value of the first is higher: 30.6% for the first, 0% for the second.

First: CCOc1cc2[nH]c(=O)n(Cc3ccc(C(=O)NCCCN4CCCC4=O)cc3)c(=O)c2cc1OCC
Second: CCOC(=O)c1ccc(NC(=S)N2CCN(c3ccccn3)CC2)cc1
The “activity change, negative = inhibition” value of the first is lower: -6.67% for the first, 15% for the second.

First: CCCS(=O)(=O)N1CCN=C1SCc1cccc(F)c1
Second: CN(C)CCN(Cc1ccccc1)S(=O)(=O)c1csc(C(N)=O)c1
The “activity change, negative = inhibition” value of the first is lower: -6.09% for the first, 34.9% for the second.

First: COc1cc(F)c(C2=CC(=O)CC(C)(C)C2)cc1F
Second: CC1(C)CC(=O)C=C(Nc2ccccc2)C1
The “activity change, negative = inhibition” value of the first is higher: 28.7% for the first, -13.2% for the second.

Going from `O=C1NCCn2nc3ccccc3c21` to `COc1cccc(NC(=O)C(=O)c2cn(CC(=O)N3CCOCC3)c3ccccc23)c1`, the “activity change, negative = inhibition” value rises from 2.57% to 63.7%.

Going from `CCOC(=O)c1c(S(=O)(=O)Nc2cccc(Cl)c2)c(C)n(C)c1C` to `NS(=O)(=O)c1cccnc1Nc1cccc(Cl)c1`, the “activity change, negative = inhibition” value rises from -8.53% to 33.3%.

Going from `Cc1ccc2c(c1)N(CC(=O)N1CCOCC1)C(=O)CO2` to `CCc1cc(=O)oc2c(C)c(OCC(=O)N3CC[C@@]4(O)CCCC[C@H]4C3)ccc12`, the “activity change, negative = inhibition” value falls from 17.2% to -23.9%.

Going from `O=S(=O)(NCc1ccc(Cl)cc1Cl)c1cccs1` to `CN(c1ccccc1)S(=O)(=O)c1cccc(NC(=O)Cc2c(F)cccc2Cl)c1`, the “activity change, negative = inhibition” value falls from 42.9% to -25.5%.

Compared with `CC(C)(C)NC(=O)NCc1ccco1`, `O=C(NCc1ccco1)c1nc(-c2ccccc2)n(-c2ccccc2)n1` is lower in “activity change, negative = inhibition” value: 13.8% for the first, 5.98% for the second.

First: O=C(Nc1nc2ccc([N+](=O)[O-])cc2s1)c1ccncc1
Second: CC1(C(=O)NNC(=S)NCC2CCCO2)CC1(Cl)Cl (stereo not given)
The “activity change, negative = inhibition” value of the first is lower: -30.6% for the first, -1.58% for the second.

For `O=C(c1cn(-c2ccccc2)nc1-c1cccnc1)N1CCN(S(=O)(=O)c2ccccc2F)CC1`, the Potency was 11.7 µM (active).
With `CCCN(CCC)c1nc2c(C)cccn2c(=O)c1/C=C1/SC(=S)N(Cc2ccco2)C1=O` the Potency was 1.31 µM (active).
In the case of `Cc1cc(NC(=O)C(C)SCC(=O)Nc2ccccc2N2CCCCC2)no1` (stereo not given), the Potency is reported as 8.28 µM (active).
In the case of `COc1cc2[nH]c(=O)n(Cc3ccc(C(=O)NC4CCN(Cc5ccccc5)CC4)cc3)c(=O)c2cc1OC`, the Potency is reported as 13.1 µM (active).
For `CC1(C)CC(=O)C=C(c2ccc(Cl)c(C(F)(F)F)c2)C1`, the Potency was 5.86 µM (active).
With `CCOc1c(Nc2cccc(Cl)c2)c(=O)c1=O` the Potency was 7.38 µM (active).
In the case of `Cc1ccc(NC(=O)C(C)OC(=O)Cc2c[nH]c3ccccc23)cc1S(=O)(=O)N1CCOCC1` (stereo not given), the Potency is reported as 5.22 µM (active).
With `Cc1nn(-c2ccccc2)c2sc(C(=O)N(Cc3ccco3)C(C)C(=O)NC(C)(C)C)cc12` (stereo not given) the Potency was 11.7 µM (active).
In the case of `O=C(NC(Nc1nc2ccc([N+](=O)[O-])cc2s1)(C(F)(F)F)C(F)(F)F)c1ccccc1`, the Potency is reported as 1.65 µM (active).
For `O=C1c2ccccc2C2=Nc3ccccc3SC(c3ccccc3F)C12` (stereo not given), the Potency was 0.329 µM (active).
With `CN(c1ccccc1)S(=O)(=O)c1cccc(NC(=O)Cc2ccc(Cl)cc2)c1` the Potency was 11.7 µM (active).
